Consider eleven compounds from PubChem BioAssay (EPA / NIEHS).

Activity calls are given as the source filed them. How the source made its calls: active means hit-call score of the fitted dose curve at least 0.9, where 1 is the maximum; inconclusive means response in the unintended direction; inactive means score below 0.9.

In this test the target is human CYP1A2, CYP1A2 (gene 1544) (UniProt P05177). Put plainly: NVS_ADME_hCYP1A2: NovaScreen (NVS) CYP450-related Enzyme Activity (ADME) Assay for human CYP1A2 (AID 2283102).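 On AC50: potency for inhibition since loss of fluorescence marks reduced CYP1A2 activity.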 As for the experimental part: NVS_ADME_hCYP1A2 is a biochemical, single-readout assay that uses extracted gene-proteins from insect cells in a cell-free assay. Measurements were taken 0.5 hour after chemical dosing in a 96-well plate.NVS_ADME_hCYP1A2 is one of one assay component(s) measured or calculated from the NVS_ADME_hCYP1A2 assay. It is designed to make measurements of enzyme activity, a form of enzyme reporter, as detected with fluorescence intensity signals by Fluorescence technology.Data from the assay component NVS_ADME_hCYP1A2 was analyzed into 1 assay endpoint. This assay endpoint, NVS_ADME_hCYP1A2, was analyzed in the positive analysis fitting direction relative to Acetonitrile as the negative control and baseline of activity. Using a type of enzyme reporter, loss-of-signal activity can be used to understand changes in the enzymatic activity as they relate to the gene CYP1A2. Furthermore, this assay endpoint can be referred to as a primary readout, because this assay has produced multiple assay endpoints where this one serves a enzymatic activity function. To generalize the intended target to other relatable targets, this assay endpoint is annotated to the cyp intended target family, where the subfamily is xenobiotic metabolism.
human CYP1A2, CYP1A2 (gene 1544), sequence (P05177 whole entry, looked up): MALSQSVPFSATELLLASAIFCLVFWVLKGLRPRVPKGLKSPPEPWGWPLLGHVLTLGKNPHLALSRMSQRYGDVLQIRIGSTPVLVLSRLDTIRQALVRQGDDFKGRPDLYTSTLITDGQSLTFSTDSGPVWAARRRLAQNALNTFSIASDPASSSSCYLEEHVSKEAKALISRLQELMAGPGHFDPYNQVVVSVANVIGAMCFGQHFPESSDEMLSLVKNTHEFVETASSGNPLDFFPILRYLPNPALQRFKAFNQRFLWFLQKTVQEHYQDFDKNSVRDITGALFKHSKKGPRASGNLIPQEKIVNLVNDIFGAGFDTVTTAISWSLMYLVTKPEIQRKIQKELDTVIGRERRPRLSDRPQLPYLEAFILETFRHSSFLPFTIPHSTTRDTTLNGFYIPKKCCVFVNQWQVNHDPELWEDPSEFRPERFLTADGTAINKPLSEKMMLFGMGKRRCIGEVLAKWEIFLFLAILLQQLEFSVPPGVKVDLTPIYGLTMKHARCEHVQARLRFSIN
Binding assays used specific radioligands (tritiated, iodinated) with non-radioactive competitive displacement ligands in agonist or antagonist protocols (as indicated) and various reference compounds and inhibitors to titrate specific binding to receptors and transporters. Most enzyme assays (CYPs, kinases, phosphatases, proteases, HDACs) used recombinant protein and specific substrates (fluorescence mostly, some colorimetric and radioactive) and inhibitors, followed by a biochemical separation of substrate and product. All assays for the biochemical HTS were initially run in duplicate at a single concentration (10 uM for CYP450 assays and 25 uM for all others). […] Each assay was run with positive and negative controls, and concurrent controls on every plate. The follow-up (secondary) screen tested active chemical-pairs in concentration series, as well as a few additional assays not tested in the primary screen, some selected negative inactives, and several cases re-run in the concentration series for confirmatory purposes.
A word on the AC50: it is the midpoint of the concentration-response curve, whichever way the signal moves. As to `O=C(OCCCCCCOC(=O)c1ccccc1)c1ccccc1`, the AC50 is 5.42 µM (active). Consider `Clc1ccccc1C(c1ccccc1)(c1ccccc1)n1ccnc1`, for which the outcome was inactive. As to `CC1(C)NC(=O)N(c2ccc([N+](=O)[O-])c(C(F)(F)F)c2)C1=O`, the AC50 was 5.28 µM (active). On the same count and under the same terms, under `CCCCCCCCOC(=O)c1cc(O)c(O)c(O)c1` stands 4.26 µM (active). On to `OC12N=C(c3ccccc3)SC1Cc1cc(Cl)ccc12` (stereo unspecified), for which the AC50 was 0.814 µM (active). On to `Cc1c2ccccc2c(C)c2c1ccc1ccccc12`, for which the AC50 was 4.33 µM (active). As to `CCOC(=O)O[C@H](C)OC(=O)c1ccc2c(c1)cc(C(=O)NC1CCN(C(C)C)CC1)n2Cc1cc(-c2ccc(Cl)s2)on1`, the half-maximal activity concentration (AC50) is 13.7 µM (active). Same read-out and setting: the same measure for `CN(C)c1ccc(C(=C2C=CC(=[N+](C)C)C=C2)c2ccc(N(C)C)cc2)cc1`: 6.67 µM (active); for `CCCCOC(=O)c1ccc(O)cc1`: 2.4 µM (active); for `Clc1cc(Cl)c2c(c1)N=C1CCCCCN1C2`: 2.34 µM (active).

Consider `NCc1cccc(C2CCN(C(=O)c3ccc(C#Cc4ccccc4F)o3)CC2)c1`, for which the AC50 was 6.43 µM (active).
